Compound activity from PubChem BioAssay.
MOR-DOR ag – agonists of human mu-delta opioid receptor heterodimerization; P35372+P41143; cells, OPRM1-OPRD1 heterodimerization, luminescence; activation, % at 9.3 µM; 340,000 tested, 0.3% active;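 note: 0% = vehicle-treated cells and 100% = reference agonist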
Target sequence (P35372 whole entry, looked up): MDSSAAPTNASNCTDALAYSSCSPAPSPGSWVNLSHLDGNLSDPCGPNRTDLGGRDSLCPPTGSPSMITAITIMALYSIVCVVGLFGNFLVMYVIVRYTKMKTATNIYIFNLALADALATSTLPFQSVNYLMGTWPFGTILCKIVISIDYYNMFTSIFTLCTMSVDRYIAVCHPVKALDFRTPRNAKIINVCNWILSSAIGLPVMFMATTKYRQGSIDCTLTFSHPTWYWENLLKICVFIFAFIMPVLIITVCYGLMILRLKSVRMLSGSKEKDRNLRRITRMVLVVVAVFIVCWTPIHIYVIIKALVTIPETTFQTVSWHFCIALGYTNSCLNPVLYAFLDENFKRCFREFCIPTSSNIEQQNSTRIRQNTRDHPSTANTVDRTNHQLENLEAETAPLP
Target sequence (P41143 whole entry, looked up): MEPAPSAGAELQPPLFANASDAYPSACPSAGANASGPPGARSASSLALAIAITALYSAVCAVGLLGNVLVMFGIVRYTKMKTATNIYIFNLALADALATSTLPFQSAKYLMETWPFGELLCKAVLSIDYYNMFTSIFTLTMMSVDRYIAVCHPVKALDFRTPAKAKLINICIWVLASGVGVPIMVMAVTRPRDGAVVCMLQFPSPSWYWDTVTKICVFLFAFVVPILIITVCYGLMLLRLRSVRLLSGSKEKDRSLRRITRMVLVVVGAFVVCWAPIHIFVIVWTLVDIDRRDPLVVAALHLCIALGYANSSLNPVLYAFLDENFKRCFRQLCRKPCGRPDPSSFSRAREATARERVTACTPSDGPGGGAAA
OPRM1-OPRD1 inv – inverse agonists of human mu-delta opioid receptor heterodimerization; P35372+P41143; cell-based MOR-DOR heterodimer luminescence, inverse agonism; inhibition, % at 9.3 µM; 340,000 tested, 0.21% active; AID 504357; in the data active = inhibition above about 22%, passing the limit was not always enough;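 note: 0% = cells with DMSO and 100% = wells without cells with DMSO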
HTR5A ag – counter-screen for OPRM1-OPRD1 agonists: human HTR5A agonism. HTR5A agonist assay, luminescence, cell-based. activation, % at 9.3 µM. 340,000 tested, 0.61% active. AID 504692; in the data active = activation mostly above about 9.5%, no sharp cut-off; inactive = mostly below about 7.6%;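 note: 0% = cells with vehicle only and 100% = reference agonist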
HTR5A inv ctr – inverse agonist of human HTR5A in OPRM1-OPRD1 counter-screen | P47898 | inhibition, % at 9.3 µM | 340,000 tested, 0.083% active | HTR5A cell line, luminescence, inverse agonism; in the data active = inhibition mostly above about 23%, no sharp cut-off; inactive = mostly below about 18%;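 note: 0% = cells with DMSO and 100% = no-cell wells with DMSO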
MOR-DOR ag conf – confirmation of human OPRM1-OPRD1 heterodimerization agonists; shares compounds with MOR-DOR ag; AID 504904; activation, % at 9.3 µM; cells, MOR-DOR heterodimerization, luminescence complementation; 830 tested, 45% active;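 note: 0% = vehicle-treated cells and 100% = reference agonist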
HTR5A ag counter – activates human HTR5A in OPRM1-OPRD1 agonist counter-screen | shares compounds with MOR-DOR ag | HTR5A agonist counterscreen, cell luminescence | 830 tested, 8% active | activation, % at 9.3 µM; in the data active = activation above about 17%;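 note: 0% = vehicle-treated cells and 100% = reference agonist response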
Active calls of the source: *. Most compounds without a hit are left out; they make up all but 1.1% or so of the library. Cut-off read from the data, not from the text of the source, unless noted: active = activation above about 18%; inactive = the rest.

SMILES | MOR-DOR ag | OPRM1-OPRD1 inv | HTR5A ag | HTR5A inv ctr | others
O=C(CSc1ccccc1)Nc1ccc(-c2nc3ccccc3[nH]2)cc1 | 22* | -111 | 8 | -32 | MOR-DOR ag conf=5;HTR5A ag counter=-2
CCc1ccc(S(=O)(=O)NC2CC(C)(C)NC(C)(C)C2)cc1 | -2 | 7 | 6 | -21
C(=N\Nc1nc2ccccc2[nH]1)/c1ccccn1 | -1 | 6 | -1 | -10
COc1ccc(NS(=O)(=O)c2cc(C(=O)O)ccc2C)cc1 | -1 | 5 | 12* | -29
CCN(c1nc(N)c(C(=O)N=C(N)N)nc1Cl)C(C)C | 51* | -282 | 2 | -11 | MOR-DOR ag conf=95*;HTR5A ag counter=-3
Cc1ccc(Cn2ccc(=O)c(OCc3c(Cl)cccc3Cl)c2C)cc1 | 28* | -169 | 2 | -15 | MOR-DOR ag conf=0;HTR5A ag counter=24*
COc1ccccc1-c1sc2cc3c(cc2c1C#Cc1cncn1C)OCO3 | -1 | 8 | 0 | -1
COc1cc2c(cc1OC)C(c1cccc([N+](=O)[O-])c1)NC(=O)C2 (stereo unspecified) | -2 | 8 | -4 | 2
Cc1cc(NC(=S)N(Cc2ccc(Br)cc2)Cc2ccc(C(=O)O)cc2)ccc1Cl | -2 | 11 | 12* | -34
C#CCn1cc(/C=N/Nc2nc3ccccc3[nH]2)c2ccccc21 | 33* | -226 | -3 | 8 | MOR-DOR ag conf=1;HTR5A ag counter=4
CCOC(=O)c1ccccc1NS(=O)(=O)c1cnn(CC)c1C | -2 | 11 | -1 | 4
CCCNC(=O)C(Cc1ccccc1)NC(=O)c1ccccc1 (stereo unspecified) | -2 | 11 | -3 | 4
O=C(CCN=C1NS(=O)(=O)c2ccccc21)Nc1ccc(F)cc1Cl | -1 | 2 | 3 | -9
Cc1ccc(C)c(-n2cc(CNCCc3cnccn3)c(-c3ccccc3)n2)c1 | 54* | -275 | 8 | -25 | MOR-DOR ag conf=79*;HTR5A ag counter=-1
COC(=O)/C(C#N)=C/c1c(N2CCN(Cc3ccc4c(c3)OCO4)CC2)nc2c(C)cccn2c1=O | -2 | 9 | -3 | 30
Cc1ccc2c(c1)COc1c3ccc(C(=O)N[C@@H](C)CO)cc3nn1-2 | -2 | 9 | 14* | -14
O=S(=O)(c1ccc2c(c1)C(O)c1ccccc1CC2)C(F)(F)F (stereo unspecified) | 7 | -39 | 13* | -32
Cc1occc1-c1nnc(SCC(=O)Nc2ccccc2N2CCCCC2)n1C | 2 | -12 | 9.8* | -16
CCC1Nc2ncnc(N3CCCCC3)c2N(Cc2ccc(Cl)cc2)C1=O (stereo unspecified) | -3 | 17 | -2 | 4
Cc1cccn2c(=O)c(/C=C(\C#N)C(N)=O)c(N3CCN(Cc4ccc5c(c4)OCO5)CC3)nc12 | -1 | 5 | 11* | -40
CCC1Nc2ncnc(N3CCN(c4ccccn4)CC3)c2N(Cc2ccc(Cl)cc2)C1=O (stereo unspecified) | -14 | 80* | -29 | 77*
CS(=O)(=O)c1ccc(S(=O)CC(=O)OCc2ccccc2)c([N+](=O)[O-])c1 (stereo unspecified) | -4 | 19 | -1 | 21
Cc1nn(C(=O)c2ccco2)c(C)c1Sc1ccccc1 | 1 | -4 | 11* | 10
COc1cc2c(cc1OC)C1(CCCC1)CNC2c1cccc([N+](=O)[O-])c1 (stereo unspecified) | -7 | 35* | -13 | 38*
O=C1c2ccccc2-c2onc3ccc(N4CCCC4)c1c23 | 19* | -97 | 6 | -4
SMILES | MOR-DOR ag | OPRM1-OPRD1 inv | HTR5A ag | HTR5A inv ctr | others
CC1=Nc2cc(C(=O)NCCN3CCOCC3)ccc2Sc2c(C)ccc(C)c21 | -2 | 12 | 1 | 0
O=C(CN(C(=O)c1csnn1)c1cccc2c1CCCC2)NC1CCCC1 | -2 | 12 | -1 | 1
O=C(CSc1nc2ccccc2c(=O)n1-c1ccccc1F)Nc1ccc2c(c1)CCC2 | -1 | 4 | -4 | 11
Cc1ccc(N(C(=O)C(F)(F)F)C(C(=O)NC2CCCCC2)c2cccs2)cc1 (stereo unspecified) | 18* | -105 | 12 | -10 | MOR-DOR ag conf=-1;HTR5A ag counter=-1
CCC1Nc2ncnc(N3CCN(c4ccccc4)CC3)c2N(Cc2ccccc2)C1=O (stereo unspecified) | -13 | 60* | -12 | 49*
CC1=Nc2cc(C(=O)NCCCN3CCOCC3)ccc2Sc2c(C)ccc(C)c21 | -2 | 9 | 10.0* | -2
CC(C)(C)[C@@H]1COC(=O)[C@H](Cc2ccc(F)cc2)C/C=C\C[C@@H](CC(=O)NCCO)C(=O)N1 | -1 | 7 | 1 | 9
Cc1ccc(-c2csc(Cc3nc(-c4cc5ccccc5oc4=O)cs3)n2)cc1 | 3 | -18 | -1 | 2
CCC1Nc2ncnc(N3CCCCC3)c2N(Cc2ccc(Br)cc2)C1=O (stereo unspecified) | -4 | 20 | -6 | 9
CCC1Nc2ncnc(N3CCN(c4ccccn4)CC3)c2N(Cc2ccc(Br)cc2)C1=O (stereo unspecified) | -15 | 86* | -29 | 80*
Cc1ccn2cc(-c3cc4ccccc4oc3=O)nc2c1 | 20* | -102 | 0 | -17 | MOR-DOR ag conf=12;HTR5A ag counter=5
CC(C)=CCC/C(C)=C/CNC(=O)C[C@H]1C[C@H](C(=O)N2CCOCC2)[C@@]2(CCC3CCCC3)c3[nH]c4cc(-c5ccco5)ccc4c3CCN2C1=O | -2 | 8 | 4 | -13
COC(=O)c1c(NC(=O)CCC(=O)O)sc2c1CCCCC2 | -1 | 6 | 14* | -7
CCN(CC)CCn1c(SCC(=O)Nc2ccc3c(c2)CCC3)nc2ccccc2c1=O | -1 | 4 | 12* | 12
COc1ccc(NS(=O)(=O)c2cc(NS(=O)(=O)c3cc(C(=O)O)ccc3OC)ccc2C)cc1 | -5 | 20 | -7 | 13
COCCSc1nc(N)c(NC(=O)c2ccco2)c(=O)[nH]1 | -2 | 10 | 1 | -3
Cc1cccc(C)c1NC(=O)CNC(=O)C(Cc1ccccc1)NC(=O)c1ccccc1 (stereo unspecified) | 0 | 3 | 13* | -46
CCOc1ccc2noc3c2c1C(=O)c1ccccc1-3 | 11 | -63 | -5 | 9
CCC(=O)Nc1ccc(Cl)c(NC(=O)c2ccc([N+](=O)[O-])cc2)c1 | 5 | -33 | 12* | -31
CCn1ccnc1CNCc1cn(-c2cc(C)ccc2C)nc1-c1ccccc1 | 2 | -12 | -4 | 2
Cc1cccc(NC(=S)N(Cc2ccc(Br)cc2)Cc2ccc(C(=O)O)cc2)c1 | -2 | 13 | -3 | 8
Cc1[nH]c2ccc(-c3nnc(SCC(=O)c4ccccc4F)o3)cc2c1C | 2 | -12 | 12* | -3
Cc1ccc(C2(C)NC(=O)N(CC(=O)NC3CCCCC3)C2=O)cc1 (stereo unspecified) | 2 | -10 | -5 | 7
Cc1ccc(NC(=O)Nc2cc(Cl)ccc2C2COC(=O)C2=N)cc1 (stereo unspecified) | 23* | -119 | 1 | -4 | MOR-DOR ag conf=5;HTR5A ag counter=39*
Cc1occc1-c1nnc(SCC(=O)Nc2ccccc2)n1C | -2 | 8 | -2 | -4
